# For some assays here: Results with a measured potency or affinity are listed apart.
# Experiments:
# Design in all cases: scale not given: direction of the effect not stated beside the values
# [1] = molecular target: Protein translocase subunit SecA (Escherichia coli (strain K12)) (UniProt P10408); test: Assay to Identify E. coli SecA ATPase Inhibitors; type: functional; settings: 30 µM
# [2] = molecular target: T1, Ubiquitin-activating enzyme e1, putative (Leishmania donovani (strain BPK282A1)) (UniProt E9BSI1); test: Leishmania donovani Ubiquitin Activating Enzyme (LdE1); type: functional; settings: 30 µM
# T1 sequence (whole entry): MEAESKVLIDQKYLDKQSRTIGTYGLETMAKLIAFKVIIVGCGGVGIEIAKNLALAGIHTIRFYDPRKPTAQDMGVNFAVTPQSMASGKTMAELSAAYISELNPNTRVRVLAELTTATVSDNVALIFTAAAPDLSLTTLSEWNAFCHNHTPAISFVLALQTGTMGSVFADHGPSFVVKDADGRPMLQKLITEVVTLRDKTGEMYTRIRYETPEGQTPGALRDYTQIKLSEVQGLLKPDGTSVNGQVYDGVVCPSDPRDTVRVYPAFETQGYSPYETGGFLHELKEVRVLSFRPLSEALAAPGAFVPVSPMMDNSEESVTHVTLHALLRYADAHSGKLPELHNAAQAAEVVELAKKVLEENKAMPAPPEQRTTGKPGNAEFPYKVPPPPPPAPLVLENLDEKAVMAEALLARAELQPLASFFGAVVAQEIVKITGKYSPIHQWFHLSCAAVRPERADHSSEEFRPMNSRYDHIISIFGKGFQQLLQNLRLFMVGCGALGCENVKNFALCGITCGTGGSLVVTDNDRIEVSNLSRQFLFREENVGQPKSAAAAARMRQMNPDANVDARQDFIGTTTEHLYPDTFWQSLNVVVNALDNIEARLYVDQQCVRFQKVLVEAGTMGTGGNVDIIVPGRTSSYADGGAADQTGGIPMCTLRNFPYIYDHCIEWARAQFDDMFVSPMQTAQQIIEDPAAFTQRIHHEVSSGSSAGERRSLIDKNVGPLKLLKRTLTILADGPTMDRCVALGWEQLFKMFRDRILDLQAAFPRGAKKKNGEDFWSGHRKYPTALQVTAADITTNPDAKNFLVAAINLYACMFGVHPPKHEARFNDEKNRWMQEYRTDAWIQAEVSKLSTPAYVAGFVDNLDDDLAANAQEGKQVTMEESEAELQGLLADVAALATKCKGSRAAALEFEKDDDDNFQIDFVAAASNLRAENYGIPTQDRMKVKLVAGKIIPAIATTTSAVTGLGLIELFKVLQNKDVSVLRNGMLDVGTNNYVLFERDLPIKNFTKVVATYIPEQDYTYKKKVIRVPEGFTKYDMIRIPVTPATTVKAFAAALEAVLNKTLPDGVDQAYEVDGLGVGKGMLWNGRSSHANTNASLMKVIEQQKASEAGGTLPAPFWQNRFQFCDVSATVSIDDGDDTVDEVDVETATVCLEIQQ
# [3] = molecular target: T2, Aspartate--tRNA(Asp/Asn) ligase (Mycobacterium tuberculosis (strain ATCC 25618 / H37Rv)) (UniProt P9WFW3); test: Assay for Asp RNA synthetase-1 from Mycobacterium tuberculosis; type: functional; settings: 30 µM; also: in the data most compounds retested in dose-response had high values
# T2 sequence (whole entry): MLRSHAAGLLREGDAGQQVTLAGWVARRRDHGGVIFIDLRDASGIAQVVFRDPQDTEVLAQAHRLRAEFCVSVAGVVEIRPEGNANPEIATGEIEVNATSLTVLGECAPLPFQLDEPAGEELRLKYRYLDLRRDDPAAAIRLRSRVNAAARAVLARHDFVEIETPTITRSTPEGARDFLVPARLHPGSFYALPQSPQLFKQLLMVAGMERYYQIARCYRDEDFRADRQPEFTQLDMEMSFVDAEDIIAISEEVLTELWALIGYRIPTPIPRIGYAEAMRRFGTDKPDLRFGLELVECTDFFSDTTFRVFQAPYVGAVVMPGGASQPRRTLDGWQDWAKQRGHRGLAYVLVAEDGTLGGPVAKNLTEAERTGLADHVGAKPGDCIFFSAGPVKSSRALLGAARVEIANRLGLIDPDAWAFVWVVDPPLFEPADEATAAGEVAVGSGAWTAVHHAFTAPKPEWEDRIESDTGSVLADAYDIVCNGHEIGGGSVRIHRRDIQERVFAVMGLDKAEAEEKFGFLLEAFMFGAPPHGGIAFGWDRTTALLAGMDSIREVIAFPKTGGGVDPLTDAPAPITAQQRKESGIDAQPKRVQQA
# [4] = molecular target: Sialic acid-binding Ig-like lectin 9 (Homo sapiens) (UniProt Q9Y336); test: Hs-Siglec9 ALPHAscreen SOP 20170721; settings: 10 µM
# Sequence of Sialic acid-binding Ig-like lectin 9 (Homo sapiens) (Q9Y336 whole entry): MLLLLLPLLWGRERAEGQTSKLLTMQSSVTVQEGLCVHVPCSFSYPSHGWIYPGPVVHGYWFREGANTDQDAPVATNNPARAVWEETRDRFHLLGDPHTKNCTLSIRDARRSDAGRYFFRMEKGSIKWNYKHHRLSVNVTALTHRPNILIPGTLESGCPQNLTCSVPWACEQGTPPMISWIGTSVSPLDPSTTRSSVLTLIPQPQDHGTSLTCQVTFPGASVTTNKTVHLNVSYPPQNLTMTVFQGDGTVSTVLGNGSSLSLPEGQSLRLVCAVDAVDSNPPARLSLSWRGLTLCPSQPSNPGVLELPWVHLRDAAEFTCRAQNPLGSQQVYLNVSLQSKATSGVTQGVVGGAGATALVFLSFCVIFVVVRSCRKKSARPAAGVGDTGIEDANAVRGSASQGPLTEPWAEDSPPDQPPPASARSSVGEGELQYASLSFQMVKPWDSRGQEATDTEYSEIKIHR
# [5] = system: Trypanosoma cruzi; test: Trypanosoma cruzi phosphomannomutase and mannose-1-phosphate guanylyltransferase assay; type: functional; settings: 10 µM
# [6] = molecular target: T3, Arginase-2, mitochondrial (Homo sapiens) (UniProt P78540); test: in vitro enzyme assay to detect the production of urea directly proportional to the activity of Arginase II; type: functional; settings: 33.3 µM; also: in the data most compounds retested in dose-response had high values
# T3 sequence (whole entry): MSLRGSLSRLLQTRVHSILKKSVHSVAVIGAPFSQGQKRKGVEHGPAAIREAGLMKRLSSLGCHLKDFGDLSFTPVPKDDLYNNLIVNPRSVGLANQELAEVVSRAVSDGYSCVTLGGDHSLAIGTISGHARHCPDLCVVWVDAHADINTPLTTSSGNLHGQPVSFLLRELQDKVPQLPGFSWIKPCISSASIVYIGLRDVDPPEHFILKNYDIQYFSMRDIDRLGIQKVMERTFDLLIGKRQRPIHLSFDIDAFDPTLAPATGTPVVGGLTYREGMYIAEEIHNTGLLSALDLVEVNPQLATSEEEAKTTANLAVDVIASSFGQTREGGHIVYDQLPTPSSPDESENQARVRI
# [7] = molecular target: T4, Proteasome subunit beta (Trypanosoma cruzi) (UniProt O96673); test: Trypanosoma cruzi proteasome chymotrypsin-like activity (TcProtChymo) assay.; also: in the data most compounds retested in dose-response had high values; type: functional; settings: 9.37 µM
# T4 sequence (whole entry): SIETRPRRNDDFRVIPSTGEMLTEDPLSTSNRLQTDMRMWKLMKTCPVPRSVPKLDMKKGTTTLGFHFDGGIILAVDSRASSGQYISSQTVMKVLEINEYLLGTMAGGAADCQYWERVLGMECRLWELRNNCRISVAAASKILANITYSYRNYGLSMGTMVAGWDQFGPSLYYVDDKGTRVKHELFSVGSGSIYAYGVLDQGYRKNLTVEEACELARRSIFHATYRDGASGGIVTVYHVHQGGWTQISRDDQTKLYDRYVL
# [8] = organism: Homo sapiens; test: To identify inhibition of the IFN signalling (Jak-Stat) pathway via expression of an eGFP reporter gene under the control of an IFN-stimulated response element (ISRE) containing MxA promoter.; type: functional; settings: 30 µM
# [9] = molecular target: Shiga toxin 2 (Escherichia coli O157:H7) (UniProt P09385+P09386); test: E. coli 0.157:H7 Shiga Toxin SOP - stx2 screening assay; type: functional; settings: 30 µM
# [10] = molecular target: T5, Tyrosyl-tRNA synthetase, putative (Trypanosoma cruzi (strain CL Brener)) (UniProt Q4DSP6); test: Trypanosoma cruzi tyrosyl tRNA synthetase (TcYRS) _High Tyrosine SOP; type: functional; settings: 30 µM; also: in the data most compounds retested in dose-response had high values
# T5 sequence (whole entry): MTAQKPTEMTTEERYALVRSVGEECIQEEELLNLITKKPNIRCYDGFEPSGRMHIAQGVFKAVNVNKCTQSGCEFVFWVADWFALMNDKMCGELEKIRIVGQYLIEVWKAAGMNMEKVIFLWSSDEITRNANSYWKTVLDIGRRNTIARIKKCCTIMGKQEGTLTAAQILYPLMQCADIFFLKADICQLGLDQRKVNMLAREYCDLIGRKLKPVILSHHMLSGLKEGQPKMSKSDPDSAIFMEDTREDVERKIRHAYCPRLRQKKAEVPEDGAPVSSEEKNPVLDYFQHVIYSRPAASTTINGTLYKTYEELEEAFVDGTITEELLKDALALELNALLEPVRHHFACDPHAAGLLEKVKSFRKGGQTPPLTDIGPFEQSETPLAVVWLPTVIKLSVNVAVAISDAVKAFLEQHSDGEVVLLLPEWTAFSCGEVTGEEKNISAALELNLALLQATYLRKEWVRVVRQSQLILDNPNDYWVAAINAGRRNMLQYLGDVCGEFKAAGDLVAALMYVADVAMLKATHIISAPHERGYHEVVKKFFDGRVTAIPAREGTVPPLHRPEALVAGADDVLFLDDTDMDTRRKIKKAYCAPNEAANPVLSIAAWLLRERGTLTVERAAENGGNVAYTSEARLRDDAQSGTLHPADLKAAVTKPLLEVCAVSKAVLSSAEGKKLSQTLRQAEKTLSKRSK
# [11] = molecular target: T5, Tyrosyl-tRNA synthetase, putative (Trypanosoma cruzi (strain CL Brener)); test: Trypanosoma cruzi tyrosyl tRNA synthetase (TcYRS) SOP; type: functional; settings: 30 µM
# [12] = molecular target: Chromo domain-containing protein 1 (Saccharomyces cerevisiae (strain ATCC 204508 / S288c) (Baker's yeast)) (UniProt P32657); test: ScCHD-1 Enzyme Inhibition Assay; type: functional; settings: 30 µM; also: in the data most compounds retested in dose-response had high values
# Sequence of Chromo domain-containing protein 1 (Saccharomyces cerevisiae (strain ATCC 204508 / S288c) (Baker's yeast)) (P32657 whole entry, the tested form may be a part): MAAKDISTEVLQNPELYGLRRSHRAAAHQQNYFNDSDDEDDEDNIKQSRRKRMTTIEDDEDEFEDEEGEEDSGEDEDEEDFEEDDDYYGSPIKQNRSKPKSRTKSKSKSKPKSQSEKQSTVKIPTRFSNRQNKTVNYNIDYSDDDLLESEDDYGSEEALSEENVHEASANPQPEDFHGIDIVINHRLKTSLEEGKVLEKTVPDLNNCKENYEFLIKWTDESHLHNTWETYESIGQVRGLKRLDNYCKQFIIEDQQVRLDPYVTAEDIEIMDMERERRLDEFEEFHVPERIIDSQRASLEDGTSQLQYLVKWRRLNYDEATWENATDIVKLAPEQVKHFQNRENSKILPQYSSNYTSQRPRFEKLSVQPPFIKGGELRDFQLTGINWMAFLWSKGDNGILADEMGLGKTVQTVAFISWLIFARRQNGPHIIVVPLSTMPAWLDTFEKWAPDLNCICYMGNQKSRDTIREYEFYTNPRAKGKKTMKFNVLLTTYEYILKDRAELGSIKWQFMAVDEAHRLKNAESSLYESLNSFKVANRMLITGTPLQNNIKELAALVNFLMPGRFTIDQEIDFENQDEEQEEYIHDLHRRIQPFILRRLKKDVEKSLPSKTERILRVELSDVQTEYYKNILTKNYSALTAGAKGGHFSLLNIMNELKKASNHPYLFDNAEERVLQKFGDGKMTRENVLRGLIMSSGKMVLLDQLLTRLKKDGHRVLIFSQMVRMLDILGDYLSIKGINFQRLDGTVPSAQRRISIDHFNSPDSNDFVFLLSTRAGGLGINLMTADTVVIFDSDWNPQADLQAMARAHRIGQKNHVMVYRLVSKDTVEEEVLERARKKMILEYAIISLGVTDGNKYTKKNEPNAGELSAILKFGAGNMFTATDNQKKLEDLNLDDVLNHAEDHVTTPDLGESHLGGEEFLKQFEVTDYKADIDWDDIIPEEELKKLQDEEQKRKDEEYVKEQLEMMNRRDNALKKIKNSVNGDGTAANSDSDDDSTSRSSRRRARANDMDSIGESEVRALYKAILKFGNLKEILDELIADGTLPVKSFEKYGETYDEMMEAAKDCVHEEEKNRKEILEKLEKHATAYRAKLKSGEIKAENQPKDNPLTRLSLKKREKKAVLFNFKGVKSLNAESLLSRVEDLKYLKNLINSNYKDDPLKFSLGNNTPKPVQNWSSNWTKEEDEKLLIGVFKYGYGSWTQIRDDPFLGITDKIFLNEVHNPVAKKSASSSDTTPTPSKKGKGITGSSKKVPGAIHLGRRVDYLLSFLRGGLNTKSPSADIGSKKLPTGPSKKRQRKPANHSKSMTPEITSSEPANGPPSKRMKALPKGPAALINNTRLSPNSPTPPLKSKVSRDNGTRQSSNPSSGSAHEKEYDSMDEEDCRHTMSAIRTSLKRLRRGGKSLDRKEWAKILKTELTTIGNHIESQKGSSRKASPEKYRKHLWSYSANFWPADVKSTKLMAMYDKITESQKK
# [13] = molecular target: AMP-activated protein kinase, AMPK (Homo sapiens) (UniProt P54646+O43741+P54619+Q9UGJ0+Q9Y478+Q13131+Q9UGI9); test: AMP-dependent Kinase enzyme assay. An in vitro enzyme assay that detects ADP turnover that is directly proportional to AMPK activity. This uses naive AMPK that is activated during the assay with MK-8722; type: functional; settings: 30 µM
# Sequence of Protein translocase subunit SecA (Escherichia coli (strain K12)) (P10408 whole entry): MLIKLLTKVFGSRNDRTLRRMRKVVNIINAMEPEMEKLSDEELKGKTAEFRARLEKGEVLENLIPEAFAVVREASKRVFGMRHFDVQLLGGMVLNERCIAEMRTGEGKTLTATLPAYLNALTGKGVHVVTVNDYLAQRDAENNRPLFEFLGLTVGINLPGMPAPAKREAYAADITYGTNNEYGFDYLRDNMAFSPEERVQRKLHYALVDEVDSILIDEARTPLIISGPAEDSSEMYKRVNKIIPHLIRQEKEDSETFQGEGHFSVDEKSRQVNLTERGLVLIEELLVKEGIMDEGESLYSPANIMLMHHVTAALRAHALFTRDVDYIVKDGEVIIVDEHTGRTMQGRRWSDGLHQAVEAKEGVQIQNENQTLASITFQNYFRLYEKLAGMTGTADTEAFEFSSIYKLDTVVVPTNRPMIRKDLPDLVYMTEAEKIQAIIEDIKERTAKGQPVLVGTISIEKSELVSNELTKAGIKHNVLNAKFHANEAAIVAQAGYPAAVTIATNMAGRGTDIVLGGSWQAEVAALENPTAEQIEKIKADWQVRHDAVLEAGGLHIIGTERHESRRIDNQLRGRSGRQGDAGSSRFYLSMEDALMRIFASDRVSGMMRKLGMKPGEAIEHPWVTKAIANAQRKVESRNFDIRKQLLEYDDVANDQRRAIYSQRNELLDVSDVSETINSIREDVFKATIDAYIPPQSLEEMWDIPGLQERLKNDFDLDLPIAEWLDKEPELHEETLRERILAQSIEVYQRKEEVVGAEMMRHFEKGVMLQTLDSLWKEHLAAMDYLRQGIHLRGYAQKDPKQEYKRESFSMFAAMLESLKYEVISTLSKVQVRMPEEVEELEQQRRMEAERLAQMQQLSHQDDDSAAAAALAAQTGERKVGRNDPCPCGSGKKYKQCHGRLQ
compound,measurement,setting,value
C[C@@H]1C(=O)NC[C@H]2CN(Cc3ccsc3)C[C@H]21,Percent Effect,[1],-2.31%
same,Percent Effect,[2],3.9%
same,Percent Effect,[3],-1.43%
same,Percent Effect,[4],1.3%
same,Percent Effect,[5],1.88%
same,Percent Effect,[6],-0.457%
same,Percent Effect,[7],-4.55%
same,Percent Effect,[8],-3.55%
same,Percent Effect,[9],-20.9%
same,Percent Effect,[10],6.76%
same,Percent Effect,[11],10%
same,Percent Effect,[12],-9.75%
CSc1nccc(N2CCN(C)C3(CCNC(=O)CC3)C2)n1 (configuration not stated),Percent Effect,[1],-5.63%
same,Percent Effect,[2],8%
same,Percent Effect,[3],-0.126%
same,Percent Effect,[13],-1.22%
same,Percent Effect,[4],2.82%
same,Percent Effect,[5],-1.66%
same,Percent Effect,[6],5.73%
same,Percent Effect,[7],12.6%
same,Percent Effect,[8],-2.91%
same,Percent Effect,[10],3.83%
same,Percent Effect,[11],13.6%
same,Percent Effect,[12],-6.95%
COCCNC(=O)[C@@]12CCO[C@@H]1CCN(Cc1c(C)noc1C)C2,Percent Effect,[1],-4.83%
same,Percent Effect,[2],14.3%
same,Percent Effect,[3],11.2%
same,Percent Effect,[4],-7.07%
same,Percent Effect,[5],1.85%
same,Percent Effect,[6],3.24%
same,Percent Effect,[7],8.91%
same,Percent Effect,[8],-9.54%
same,Percent Effect,[9],-12.8%
same,Percent Effect,[10],14.2%
same,Percent Effect,[11],12.8%
same,Percent Effect,[12],-1.61%
C[C@H]1C(=O)NC[C@H]2CN(Cc3ccccc3)C[C@H]21,Percent Effect,[1],-1.35%
same,Percent Effect,[2],-1.3%
same,Percent Effect,[3],0.819%
same,Percent Effect,[4],-0.437%
same,Percent Effect,[5],1.5%
same,Percent Effect,[6],-0.457%
same,Percent Effect,[7],-1.12%
same,Percent Effect,[8],13.9%
same,Percent Effect,[9],5.59%
same,Percent Effect,[10],4.83%
same,Percent Effect,[11],0%
same,Percent Effect,[12],0.883%
CNC(=O)CN1CCOCC2(CCCN(Cc3cccnc3)C2)C1 (configuration not stated),Percent Effect,[1],-1.67%
same,Percent Effect,[2],-2.7%
same,Percent Effect,[3],2.13%
same,Percent Effect,[13],2.03%
same,Percent Effect,[4],-2.12%
same,Percent Effect,[5],-4.1%
same,Percent Effect,[6],-0.833%
same,Percent Effect,[7],0.93%
same,Percent Effect,[8],-2.53%
same,Percent Effect,[9],-22.5%
same,Percent Effect,[10],6.93%
same,Percent Effect,[11],1.22%
same,Percent Effect,[12],3.52%
Cn1cc(N2C(=O)CC[C@@H]3[C@H]2CCN3Cc2ccncc2)cn1,Percent Effect,[1],-1.29%
same,Percent Effect,[2],2.67%
same,Percent Effect,[3],-1.89%
same,Percent Effect,[13],-2.47%
same,Percent Effect,[4],5.41%
same,Percent Effect,[5],-0.193%
same,Percent Effect,[6],-56.1%
same,Percent Effect,[7],9.06%
same,Percent Effect,[8],-8.54%
same,Percent Effect,[9],-20.8%
same,Percent Effect,[10],5.21%
same,Percent Effect,[11],12.5%
same,Percent Effect,[12],-7.17%
CCc1cnc(N2CC3(CCN(Cc4ccsc4)C3)C2)nc1,Percent Effect,[1],-5.86%
same,Percent Effect,[2],3.9%
same,Percent Effect,[3],14.2%
same,Percent Effect,[4],-1.39%
same,Percent Effect,[5],-7.3%
same,Percent Effect,[6],0%
same,Percent Effect,[7],9.27%
same,Percent Effect,[8],12.9%
same,Percent Effect,[9],-11%
same,Percent Effect,[10],8.95%
same,Percent Effect,[11],2.56%
same,Percent Effect,[12],-4.35%
CCc1nc(CN2CCN(C(=O)Cc3c(C)noc3C)CC2)cs1,Percent Effect,[1],-0.475%
same,Percent Effect,[2],12.8%
same,Percent Effect,[3],-3.43%
same,Percent Effect,[4],-11.1%
same,Percent Effect,[5],2.72%
same,Percent Effect,[6],2.87%
same,Percent Effect,[7],6.06%
same,Percent Effect,[8],10.4%
same,Percent Effect,[9],-8.34%
same,Percent Effect,[10],6.22%
same,Percent Effect,[11],13.2%
same,Percent Effect,[12],-5.04%
CC(C)c1nccc([C@H]2C[C@@H]3CCN(Cc4ccoc4)C[C@H]3O2)n1,Percent Effect,[1],-3.97%
same,Percent Effect,[2],-6.49%
same,Percent Effect,[3],-4.77%
same,Percent Effect,[4],-2.81%
same,Percent Effect,[5],6.13%
same,Percent Effect,[6],-6.48%
same,Percent Effect,[7],16.7%
same,Percent Effect,[8],-14.2%
same,Percent Effect,[9],3.27%
same,Percent Effect,[10],5.79%
same,Percent Effect,[11],0%
same,Percent Effect,[12],-1.73%
O=C1C[C@H]2[C@H](CCN2Cc2ccccn2)N1CC1CC1,Percent Effect,[1],-3.35%
same,Percent Effect,[2],11.7%
same,Percent Effect,[3],1.05%
same,Percent Effect,[4],-4.27%
same,Percent Effect,[5],-5.25%
same,Percent Effect,[6],5.02%
same,Percent Effect,[7],12.4%
same,Percent Effect,[8],12.4%
same,Percent Effect,[9],-21.2%
same,Percent Effect,[10],6.76%
same,Percent Effect,[11],2.5%
same,Percent Effect,[12],-6.54%

# — ChEMBL document CHEMBL3988442, “University of Dundee, Small-Polar-MMV Screening Library” (2021)
